RGS4-Gao reg: modulators of RGS4 binding to Galphao, primary screen, biochemical, multiplexed bead flow cytometry | Guanine nucleotide-binding protein G(o) subunit alpha (Homo sapiens), P09471 | 220,000 tested, 0.33% active | binding response (% of control), % at 10 µM | AID 1415, 2008 | actives lie on both sides; in the data active = binding response below about 49% or above about 150%; inactive = in between;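 note: fluorescent Galphao activated with aluminum fluoride binding bead-coupled RGS4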
Target sequence (P09471 whole entry, looked up): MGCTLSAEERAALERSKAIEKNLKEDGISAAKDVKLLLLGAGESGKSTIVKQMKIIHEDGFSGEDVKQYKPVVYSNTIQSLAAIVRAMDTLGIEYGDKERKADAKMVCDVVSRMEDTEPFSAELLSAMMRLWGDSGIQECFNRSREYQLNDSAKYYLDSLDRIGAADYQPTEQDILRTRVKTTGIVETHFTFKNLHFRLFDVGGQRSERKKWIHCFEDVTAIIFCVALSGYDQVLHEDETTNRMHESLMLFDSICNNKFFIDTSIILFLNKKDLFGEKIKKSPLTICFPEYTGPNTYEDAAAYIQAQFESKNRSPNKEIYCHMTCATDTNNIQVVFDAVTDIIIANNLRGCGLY
RGS8-Gao: RGS8-Galphao binding modulators, primary screen, biochemical, multiplexed bead flow cytometry; response (percent of control binding), % at 10 µM; 220,000 tested, 0.34% active; actives lie on both sides; Guanine nucleotide-binding protein G(o) subunit alpha (Homo sapiens), P09471; in the data active = response below about 60% or above about 140%; inactive = in between;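 note: Galphao activated as the GDP aluminium fluoride complex binding bead-coupled RGS8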
GSH fluor: compound fluorescence on glutathione beads, profiling panel, artefact control, biophysical, 488/530 nm, flow cytometry | GSH beads flow cytometry, compound fluorescence 488/530 nm; hits give high values | fluorescence (KMESF) at 10 µM | 190,000 tested, 0.25% active; in the data active = fluorescence above about 89;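 note: glutathione beads carrying GST-tagged Bcl family fusion proteins plus one bare bead set; values are compound well signal with DMSO vehicle wells as background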
RGS7-Gao: RGS7-Galphao binding modulators, primary screen, biochemical, multiplexed bead flow cytometry. binding response (% of control), % at 10 µM. actives lie on both sides. 220,000 tested, 0.35% active. AID 1439, 2008; in the data active = binding response below about 49% or above about 150%; inconclusive = no clear call, values can overlap the other calls; inactive = in between;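 note: fluorescent Galphao held in activated GDP-AlF4 state binding bead-coupled RGS7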
Avidin bead fluor: green autofluorescence of compounds with avidin beads – biophysical, 488/530 nm, flow cytometry, artefact control, profiling panel. fluorescence (KMESF) at 10 µM. compound fluorescence 488/530 nm; hits give high values. 220,000 tested, 0.38% active; in the data active = fluorescence above about 47
RGS16-Gao HTS: modulators of RGS16 binding to Galphao, primary screen, biochemical, human proteins, multiplexed bead flow cytometry; bead-based flow cytometry RGS16-Galphao binding, fluorescence; actives lie on both sides; 220,000 tested, 0.38% active; AID 1441, 2008; binding response (% of control), % at 10 µM;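 note: Galphao activated by GDP with aluminum fluoride before binding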
Target sequence (O15492 whole entry, looked up): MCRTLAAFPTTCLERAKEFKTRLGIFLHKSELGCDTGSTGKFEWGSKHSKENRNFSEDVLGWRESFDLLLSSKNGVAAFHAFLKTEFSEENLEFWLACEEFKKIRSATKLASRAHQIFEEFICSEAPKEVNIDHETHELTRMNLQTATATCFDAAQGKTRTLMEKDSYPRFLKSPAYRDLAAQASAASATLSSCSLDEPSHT
Target sequence (P09471 whole entry, looked up): as the sequence (P09471 whole entry, looked up) above
RGS4-Gao HTS: modulators of RGS–Galpha-o binding, primary screen, biochemical, multiplexed beads, flow cytometry, RGS4/7/8/16/19; shares compounds with RGS16-Gao HTS; AID 1504, 2009; 1,600 tested, 99% active; RGS4–Galpha-o binding response, % at 10 µM; multiplexed bead flow cytometry;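 note: fluorescently labeled Galpha-o bound to GDP with aluminium fluoride binding biotinylated RGS beads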
Avidin counter: disruption of biotin probe capture by avidin, counter-screen for RGS protein interaction modulators, biochemical, flow cytometry, bead-based | streptavidin beads, fluorescein-biotin binding | 1,700 tested, under 10 active | inhibition, % at 10 µM | shares compounds with RGS16-Gao HTS;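 active = inhibition above 50%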;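 note: median green fluorescence of gated singlet beads compared with DMSO control wells; 0% = DMSO wells and 100% = complete loss of bead fluorescence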
RGS8-Gao single: RGS8-Galphao binding modulators, confirmation, biochemical, multiplexed bead flow cytometry, single concentration. AID 1836, 2009. binding response (% of control), % at 10 µM. bead-based flow cytometry RGS8-Galphao binding, fluorescence; actives lie on both sides. shares compounds with RGS16-Gao HTS. 1,700 tested, 3% active; in the data active = binding response below about 72% or above about 130%; inactive = in between;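 note: Galphao activated as GDP AlF4 complex before binding bead RGS8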
RGS7-Gao confirm: RGS7-Galphao binding modulators, confirmation, biochemical, multiplexed bead flow cytometry, single concentration; 1,700 tested, 7.8% active; AID 1837, 2009; bead-based flow cytometry RGS7-Galphao binding; actives lie on both sides; response (percent of control binding), % at 10 µM; shares compounds with RGS16-Gao HTS; in the data active = response below about 75% or above about 130%; inactive = in between;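 note: fluorescent Galphao activated with GDP and aluminum fluoride binding bead-coupled RGS7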
RGS16-Gao conf: modulators of RGS16-Galphao protein binding, confirmation, biochemical, single concentration, multiplexed bead flow cytometry; shares compounds with RGS16-Gao HTS; bead-based flow cytometry; actives lie on both sides; response (% of control binding), % at 10 µM; 1,700 tested, 4% active; AID 1838, 2009; in the data active = response below about 74% or above about 130%; inactive = in between;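 note: Galphao activated as the GDP aluminium fluoride complex binding bead-coupled RGS16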
RGS4-Gao single: modulators of RGS4-Galphao protein binding, confirmation, biochemical, single concentration, multiplexed bead flow cytometry; shares compounds with RGS16-Gao HTS; actives lie on both sides; binding response (% of control), % at 10 µM; 1,700 tested, 4% active; AID 1840, 2009; in the data active = binding response below about 74% or above about 130%; inactive = in between
RGS19-Gao single: regulators of RGS19-Galphao binding, confirmation, biochemical, single point, multiplexed bead flow cytometry | shares compounds with RGS16-Gao HTS | bead-based flow cytometry RGS19-Galphao binding; actives lie on both sides | response (percent of control binding), % at 10 µM | 1,700 tested, 5% active | AID 1841, 2009; in the data active = response below about 50% or above about 160%; inactive = in between;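 note: 100% = no compound control and 0% = blank background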
Active calls of the source: *; u = inconclusive; x = not tested or not shown; [ ] = remark or other dose. Hits are enriched below; roughly 1.2% of the tested compounds scored in any of these assays. Unless noted, the rule behind the calls is not given here.

SMILES | RGS4-Gao reg | RGS8-Gao | GSH fluor | RGS7-Gao | Avidin bead fluor | RGS16-Gao HTS | Avidin counter | RGS8-Gao single | RGS7-Gao confirm | RGS16-Gao conf | RGS4-Gao single | RGS19-Gao single | others
O=C(c1cnccn1)N(Cc1ccco1)C1(C(=O)NC2CCCCC2)CCCCC1 | 79.5 | 80.2 | 8 | 88.9 | 8 | -53.5* | 2.2 | 102.0 | 106.2 | 101.8 | 105.0 | 105.7 | RGS4-Gao HTS=79.5*
S=C(Nc1ccccc1Cl)N1CCN(Cc2ccccc2)CC1 | 108.7 | 107.2 | 12 | 109.8 | 6 | 113.5 | x | x | x | x | x | x
CCOc1ccc(-c2nnc(-c3ccc(OC)cc3)o2)cc1 | 23.9* | 14.5* | 10 | 17.5* | 2 | 11.5* | 0.3 | 99.5 | 91.9 | 95.0 | 94.0 | 94.4
O=C(Nc1nnc(-c2ccccc2Cl)o1)c1ccco1 | x | x | 31 | x | x | x | 2.0 | 98.8 | 103.4 | 100.5 | 103.3 | 93.3
COCc1cc(C)nc(SCC(=O)Nc2ccc(C)c(C)c2)c1C#N | 100.4 | 101.8 | 57 | 98.6 | 2 | -62.9* | x | x | x | x | x | x | RGS4-Gao HTS=100.4*
CC(=O)Oc1ccc2c(=O)c(Oc3ccccc3)c(C)oc2c1OC(C)=O | 48.8* | 53.7* | 21 | 42.6* | 3 | -3.1 | -1.0 | 96.2 | 94.4 | 93.5 | 95.0 | 93.4
COc1ccc(NC(=O)CSc2nc(-c3ccc(C)cc3)cc(C(F)(F)F)c2C#N)cc1 | 92.6 | 93.5 | 8 | 98.8 | 29 | 95.5 | x | x | x | x | x | x
O=C(O)CSc1c(-c2ccccc2)[nH]c2ccccc12 | 76.8 | 62.1 | 9 | 70.0 | 5 | -3.1* | -1.4 | 100.0 | 97.0 | 98.7 | 100.7 | 90.9 | RGS4-Gao HTS=76.8*
Cc1ccc(S(=O)(=O)N(Cc2cc3cc4c(cc3[nH]c2=O)OCCO4)CC2CCCO2)cc1 (stereo unspecified) | 96.4 | 103.0 | 22 | 100.6 | 11 | 97.7 | x | x | x | x | x | x
CC(C)C(=O)NC(=S)N(Cc1ccccc1)Cc1ccccc1 | 106.5 | 123.5 | 7 | 106.1 | 6 | 184.0*[activator] | -1.2 | 101.3 | 62.5* | 88.1 | 70.3* | 170.5*[activator] | RGS4-Gao HTS=106.5*
CC(=O)c1cccc(NC(=O)NCc2cccnc2)c1 | x | x | 38 | x | x | x | -1.4 | 99.7 | 98.3 | 98.2 | 99.2 | 95.7
COc1ccccc1NS(=O)(=O)c1cc(Cl)ccc1OC | 124.9 | 143.9*[activator] | 17 | 129.3 | 37 | 217.9 | 0.0 | 104.2 | 103.1 | 107.1 | 104.0 | 98.4 | RGS4-Gao HTS=124.9*
Cc1ccc(C(C[N+](=O)[O-])Sc2ccc(N)cc2)cc1 (stereo unspecified) | 87.9 | 83.3 | x | u | 4 | 86.0 | x | x | x | x | x | x
CN(CC(=O)Nc1ccc(N2CCOCC2)cc1)CC(=O)Nc1ccccc1C#N | 94.8 | 96.4 | 11 | 102.5 | 6 | 95.8 | x | x | x | x | x | x
Cc1cc(NC(=O)C(=O)c2cn(C)c3ccccc23)no1 | 110.0 | 104.4 | 14 | 165.2*[activator] | 62* | 105.5 | -1.1 | 108.6 | 102.4 | 108.4 | 105.3 | 100.6 | RGS4-Gao HTS=110.0*
CCN(CC)S(=O)(=O)c1cc(C(=O)Nc2nncs2)c(Cl)cc1Cl | 104.8 | 77.5 | 14 | x | x | 56.5 | 0.0 | 96.9 | 96.3 | 91.1 | 94.4 | 90.9
COC(=O)C1(Cc2ccc(O)cc2)OC(=O)C(O)=C1c1ccc(O)cc1 (stereo unspecified) | 88.1 | 94.8 | x | u | 6 | 84.7 | x | x | x | x | x | x
Cc1ccc([N+](=O)[O-])cc1NC(=O)/C=C/C(=O)O | 96.0 | 100.7 | x | u | 8 | 96.1 | x | x | x | x | x | x
O=Cc1ccc(-c2ccc(Cl)cc2Cl)[nH]1 | 26.1* | 26.2* | 16 | 16.3* | 2 | 15.0* | 1.6 | 108.9 | 107.8 | 111.6 | 106.5 | 97.0
CCOC(=O)Cc1csc(NC(=O)CSc2nnc(-c3ccc(C)cc3)o2)n1 | 95.6 | 98.6 | 36 | 98.3 | 7 | 103.5 | x | x | x | x | x | x
COc1ccc(OC)c(NC(=O)c2cccnc2Sc2ccccc2)c1 | 103.0 | 94.0 | 5 | 104.0 | 0 | 71.0 | x | x | x | x | x | x
COc1ccc(N=C(C)C2=C(O)c3ccccc3C2=O)cc1 | 102.0 | 100.4 | 9 | 103.8 | 12 | 93.7 | x | x | x | x | x | x
O=C(COc1ccc([N+](=O)[O-])cc1)Nn1cnnc1 | 104.2 | 102.9 | 13 | 104.0 | 12 | 103.3 | x | x | x | x | x | x
Cc1ccc(C(=O)Nc2ccc(S(=O)(=O)N3CCc4ccccc43)cc2)o1 | 97.9 | 96.7 | 11 | 97.4 | 8 | 94.6 | x | x | x | x | x | x
Cc1nc(C(=O)N/N=C/c2[nH]ncc2Br)cs1 | 103.7 | 101.8 | x | u | 6 | 101.7 | x | x | x | x | x | x
Cc1nnc(SCC(=O)c2ccc(C(C)C)cc2)s1 | 106.7 | 101.8 | 11 | 101.8 | 10 | 105.6 | x | x | x | x | x | x

Screening results as filed in PubChem.
